Measurements as given in the supplement of paper PMC11219838.

test system: Caenorhabditis elegans L1 (N2); assay: survival and reproduction score of C. elegans L1 (0: 0-10 living worms, 1: 11-20, 2: 21-50, 3: >50, 4: overgrown) (score 0-4); higher = more worms, less nematicidal, active = 1 or less; extreme values may be limits of the assay; conditions: 60 µM; 6 days; temperature: 20 °C
How it was run: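 About 20 synchronized C. elegans N2 L1s were added per 96-well well with E. coli HB101 in liquid NGM, and compound was pinned to 60 µM final (0.6% v/v DMSO). Sealed plates were shaken at 200 rpm for 6 days at 20 °C. Survival and reproduction were scored under a dissection microscope as an ordinal score of living worms per well. The scale ran 0 (0–10 worms) to 4 (overgrown, starved), and two biological replicates were averaged.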

SMILES	survival and reproduction score
CC(C)Oc1cccc(-c2nc(-c3ccccn3)no2)c1	4 (inactive)
O=C(CSc1nnc(-c2ccccc2)o1)NC1CC2CCC1C2 (stereo not drawn)	4 (inactive)
c1ccc(-c2noc(COc3cccc4ccccc34)n2)nc1	4 (inactive)
Clc1ccc(CSc2nnc(-c3ccccc3)o2)cc1Cl	4 (inactive)
Cc1cccc(-c2noc(-c3cc(Cl)ccc3Cl)n2)c1	2 (inactive)
COc1ccc(Cl)cc1NC(=O)CSc1nnc(-c2ccc(C)cc2)o1	4 (inactive)
COc1ccc(-c2noc(COc3ccccc3)n2)cc1	0 (active)
CCOc1ccccc1-c1nnc(SCC(=O)Nc2nc(C)cs2)o1	4 (inactive)
Cc1ccc(-c2nc(-c3cccnc3)no2)c(C)c1	0 (active)
O=C(CSc1nnc(-c2ccccc2Cl)o1)NCc1ccco1	4 (inactive)
COc1ccc(-c2noc(COc3ccccc3C)n2)cc1	4 (inactive)
COc1ccccc1NC(=O)c1ccccc1-c1nc(-c2ccccc2F)no1	4 (inactive)
COc1ccccc1-c1nc(-c2ccc(Cl)cc2Cl)no1	4 (inactive)
Cc1ccccc1CSc1nnc(-c2ccccc2Cl)o1	4 (inactive)
CCOc1nc(-c2ccc(C)cc2)ccc1-c1noc(CC)n1	4 (inactive)
Cc1ccc(-c2noc(-c3ccc(Br)cc3)n2)cc1	4 (inactive)
CCOc1ccccc1-c1nnc(SCC(=O)c2ccccc2)o1	4 (inactive)
CCOc1ccccc1-c1nnc(SCC(=O)N2CCC(C)CC2)o1	4 (inactive)
COc1nc(C)ccc1-c1noc(-c2ccc(C(C)(C)C)cc2)n1	4 (inactive)

SMILES	survival and reproduction score
COc1ccccc1OCc1nc(-c2ccc(Br)cc2)no1	4 (inactive)
CCOc1nc(-c2ccc(C)cc2)ccc1-c1noc(-c2cccnc2)n1	4 (inactive)
Brc1ccc(-c2noc(COc3ccccc3)n2)cc1	4 (inactive)
COc1ccc(-c2noc(COc3ccc(Cl)c(C)c3)n2)cc1	4 (inactive)
Cc1cccc(C)c1NC(=O)CSc1nnc(-c2ccncc2)o1	4 (inactive)
Brc1cccc(-c2noc(-c3ccc4c(c3)OCO4)n2)c1	4 (inactive)
Cc1cc(OCc2nc(-c3ccccc3)no2)ccc1Br	4 (inactive)
O=C(CSc1nnc(-c2ccc(Br)cc2)o1)N1CCCCCC1	4 (inactive)
CC(=O)Nc1cccc(-c2nnc(SCc3ccccc3)o2)c1	4 (inactive)
Nc1nc(CSc2nnc(-c3ccccc3)o2)cs1	4 (inactive)
COc1ccccc1-c1nnc(SCc2ccc(C#N)cc2)o1	4 (inactive)
COc1ccc(-c2noc(-c3ccccc3C(=O)Nc3ccc(NC(C)=O)cc3)n2)cc1	4 (inactive)
COc1cccc(-c2nnc(SCC(=O)Nc3ccccc3)o2)c1	4 (inactive)
C=CCOc1cccc(-c2nc(-c3cccnc3)no2)c1	0 (active)
Cc1cc(OCc2nc(-c3ccncc3)no2)ccc1Cl	4 (inactive)
O=C(CSc1nnc(-c2ccco2)o1)c1ccc(Br)cc1	4 (inactive)
O=C(CSc1nnc(-c2cccnc2)o1)c1ccc2ccccc2c1	4 (inactive)
O=C(CSc1nnc(-c2ccncc2)o1)Nc1cccc(Cl)c1Cl	4 (inactive)
c1ccc(-c2nnc(SCc3nc4ccccc4[nH]3)o2)cc1	4 (inactive)
